Hits are enriched below; roughly 4% of the tested compounds scored in any of these assays.
TRPM1 prom inh: reduces MITF-dependent TRPM1 promoter luciferase signal; hit rate 0.83% among 330,000; AID 488899; SK-MEL-5 TRPM1 promoter luciferase, 24 h; inhibition, % at 12.5 µM;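 active = mean inhibition across replicates of 60% or more, whatever share of single replicates reaches that level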
EBV LMP1 NFkB: inhibitors of Epstein-Barr LMP1-induced NF-kappaB reporter | LMP1-induced NF-kappaB luciferase reporter cells, luminescence | inhibition, % at 12.5 µM | hit rate 0.69% among 350,000; in the data active = inhibition above about 41%
TWEAK-Fn14 inh: inhibitors of TWEAK-Fn14 interaction signaling | TWEAK-stimulated Fn14 reporter cells, luciferase luminescence, 8 h | inhibition, % at 10 µM | hit rate 2% among 360,000 | AID 1159606; in the data active = inhibition above about 50%
TROY NFkB inh: inhibitors of TROY-dependent NF-kB signaling | Q293 LMP1-TROYcd NF-kB luciferase reporter, 4 h | inhibition, % at 10 µM | hit rate 0.98% among 360,000 | AID 1347056;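 active = compounds whose plate-normalised and pattern-corrected inhibition of the luciferase reporter signal at the single screening dose is 50% or more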
HIF-2a block: inhibitors of HIF-2a | hit rate 0.72% among 360,000 | inhibition, % at 18.8 µM | 786-0 RCC cells HIF-2a reporter, luciferase luminescence, overnight | AID 624352;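 active = inhibition of the luminescence signal of 40% or more relative to plate controls, in a single-dose primary screen at 18.75 µM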
Peg3 promoter: inhibitors of Peg3 promoter | inhibition, % at 20 µM | hit rate 1.7% among 360,000 | HeLa PEG-Prom luciferase reporter, luminescence, overnight;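 active = inhibition of at least 50% at 20 µM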
Hits are given with their value; n = inactive; x = no result given.

SMILES	TRPM1 prom inh	EBV LMP1 NFkB	TWEAK-Fn14 inh	TROY NFkB inh	HIF-2a block	Peg3 promoter
Nc1ccccc1C(=O)N/N=C1\C2CN3CCN(C2)CC1(c1ccccc1)C3	n	n	n	n	n	n
Cc1ccc2nc(C)cc(C(=O)N3CCCC(N4CCN(c5ccccc5C)CC4)C3)c2c1 (stereo not given)	n	n	n	n	n	n
C=C(C)c1cccc(C(C)(C)NC(=O)Nc2cc(C)ccn2)c1	n	n	n	52.0	n	n
O=c1[nH]cc(S(=O)(=O)Nc2ccc3c(c2)OCO3)c(=O)[nH]1	n	n	n	n	n	n
C#CCOCCOCCOCCNc1nc(N2CCN(C(=O)CCCCCCCCCCNC(=O)[C@H](CCCCN)n3cc(C[C@@H](C)CC)nn3)CC2)nc(N2CCN(C(=O)CCCCCCCCCCNC(=O)[C@@H]([C@H](C)O)n3cc(C)nn3)CC2)n1	93.8	n	106.2	90.4	63.4	98.0
Cc1cc(C(=O)COC(=O)c2ccncc2)c(C)n1Cc1ccco1	n	n	59	n	n	n
COc1ccc2[nH]c3c(=O)n(CCCCC(=O)NCCC(C)C)c(=S)[nH]c3c2c1	n	n	n	n	n	n
CC(C)c1ccc(OCc2nc(-c3ccccn3)no2)c(Br)c1	n	n	n	n	n	n
O=C(Nc1nnc(COc2ccccc2F)s1)Nc1ccccc1F	n	n	n	n	n	n
O=C(CSc1c(Cl)cccc1Cl)N1CCC(c2nc3ccccc3s2)CC1	n	n	n	51	n	n
Cc1cc(N/N=C/c2ccc(O)cc2O)nc(-c2ccccc2O)n1	n	n	65.4	n	n	67.5
CCOC(=O)c1sc(NC(=O)CSc2n[nH]c(-c3ccc(Cl)cc3Cl)n2)c(C#N)c1C	n	n	n	63.4	n	n
COc1cccc(/C=C2\SC(=S)N(CCCC(=O)N(CCO)c3ccccc3)C2=O)c1	n	n	n	n	86	79
CCCCCCCNC(=O)C1(CC2CC(c3ccc(Cl)cc3)=NO2)CCN(C(=O)Cc2ccc(F)cc2)CC1 (stereo not given)	n	n	n	n	n	n
CCc1ccc(NC(=O)NNC(=O)c2cc3ccccc3cc2O)cc1	n	n	n	n	n	n
CCc1ccccc1N(CC(=O)NCc1ccco1)C(=O)CCC(=O)Nc1nccs1	n	n	n	n	n	n
Cc1ccc(O)c(Nc2nc(-c3ccccc3)nc3ccccc23)c1	n	n	n	n	n	n
NC(=O)c1nsc(C(=O)N(Cc2cccnc2)C(C(=O)NCc2ccc(F)cc2)c2ccc(F)cc2)c1N (stereo not given)	n	n	n	n	n	n
COc1ccc(NC(=O)/C(C#N)=C/c2cc(C)n(-c3ccc(N4CCOCC4)c([N+](=O)[O-])c3)c2C)cc1	n	44.5	78.9	n	n	n
N#C/C(=C/c1ccc(-c2ccc([N+](=O)[O-])cc2)o1)C(=O)Nc1nc(-c2cccs2)cs1	n	n	n	n	n	54.5
CCOC(=O)C1=C(COC(=O)c2ccc([N+](=O)[O-])s2)NC(=O)NC1C (stereo not given)	62	n	n	n	n	n
CCOC(=O)C(=O)Nc1cccc(C(=O)OCC)c1	n	n	n	n	n	n
O=C(Nc1ccc(F)c(F)c1)C1CCCCC1	n	49.2	n	n	n	n
CC(C)(C)NC(=O)C(=O)N/N=C/c1cccs1	n	n	n	n	n	n
CCn1c(SCC(N)=O)nc2cc(S(=O)(=O)N3CCOCC3)ccc21	n	n	n	n	n	n
SMILES	TRPM1 prom inh	EBV LMP1 NFkB	TWEAK-Fn14 inh	TROY NFkB inh	HIF-2a block	Peg3 promoter
C=CC(=O)N1C/C(=C/c2ccc(F)cc2)C(=O)/C(=C\c2ccc(F)cc2)C1	96	89	106	79	82	107
Cc1c(NC(=O)c2nn(CC(C)C)c(=O)c3ccccc23)c(=O)n(-c2ccccc2)n1C	n	n	n	n	n	n
Cc1cc(C(=O)CSc2nc(N)cc(=O)[nH]2)c(C)n1CC1CCCO1 (stereo not given)	n	n	n	n	n	n
CC(C)(C)OC(=O)NCCCCCNC(=O)c1[nH]cnc1C(=O)N[C@@H](Cc1ccccc1)C(=O)OCc1ccccc1	n	n	n	n	n	59
O=C(Nc1nnc(C23CC4CC(CC(C4)C2)C3)s1)c1ccc(N2C(=O)CCC2=O)cc1	n	81	n	n	n	n
CCCCC(=O)OCC(=O)C1(O)Cc2c(O)c3c(c(O)c2C(OC2CC(NC(=O)C(F)(F)F)C(O)C(C)O2)C1)C(=O)c1c(OC)cccc1C3=O (stereo not given)	61.4	47.8	n	n	n	74.3
CCOC(=O)c1c(NC(=O)CNC2CCCCC2)sc(C)c1C	n	n	n	n	n	90
Cc1ccc(N(Cc2cc3ccccc3[nH]c2=O)C(=O)c2ccco2)c(C)c1	n	40.0	n	n	n	n
CCOC(=O)c1sc(NC(=O)Nc2ccccc2Cl)cc1C	n	n	70	69	n	n
Cc1cc(NC(=O)c2ccc(S(=O)(=O)N3CCc4ccccc43)cc2)no1	n	n	n	n	n	n
O=C(NC(=S)Nc1ccc(CN2CCOCC2)cc1)c1ccc(-c2cccc(Cl)c2)o1	n	n	n	58	n	n
CC(=O)NC1CC2CCCC(C1)N2S(=O)(=O)c1cccc(F)c1 (stereo not given)	n	n	104.5	n	n	n
CCOc1ccc(S(=O)(=O)Nc2ccc(C(=O)N(CC)CC(=O)NCc3cccs3)cc2)cc1	x	n	74.0	n	n	n
Nc1ccc(Oc2cccc(Oc3ccc(N)cc3)c2)cc1	81	n	82	60	90	n
CCCCN(C(=O)C1CC(=O)N(CCc2ccc(OC)c(OC)c2)C1)c1c(N)n(CCCC)c(=O)[nH]c1=O (stereo not given)	n	n	n	n	n	n
O=S(=O)(Nc1nc2ccccc2nc1NCC1CCCO1)c1cccc(Cl)c1 (stereo not given)	n	n	n	n	n	n
CCCC(CCC)C(=O)Nc1ccc2c(c1)N(C(=O)CCN1CCN(C)CC1)c1ccccc1CC2	n	n	n	n	n	n
CCN(C[C@H]1N[C@@](CC)(C(=O)OC)[C@H]2C(=O)N(C)C(=O)[C@@H]12)S(=O)(=O)c1ccc(C(F)(F)F)cc1	n	n	n	n	n	n
CCCN1CCC(=NNc2ccc(C(=O)O)cc2)CC1	n	n	52.3	n	n	n
Cc1ccc(Nc2nnc(SCC(=O)Nc3cccnc3Cl)s2)cc1C	n	n	n	n	n	n
OC[C@@H]1CN(Cc2cccs2)C[C@H](n2cnc3c(NCc4ccc(F)cc4)ncnc32)O1	x	x	n	n	n	n
Cn1c(C(=O)OCC(=O)NCc2cccs2)cc2sccc21	n	n	n	n	n	n
Nc1nc(Cl)cc(N2CCC(c3cc(-c4ccc(Cl)cc4)n[nH]3)CC2)n1	65.2	n	94.4	n	n	n
Cc1nc2ccccc2n1S(=O)(=O)c1cc(C(=O)O)ccc1Cl	n	n	n	n	n	n
Cc1ccc(NC2=Nc3ccccc3N3C2=Nc2c(c(C)nn2-c2ccccc2)C3c2ccc(O)c(O)c2)cc1 (stereo not given)	n	n	n	n	n	88
COc1cc(OC)c(OC)cc1/C=C1\CC(C)C/C(=C\c2cc(OC)c(OC)cc2OC)C1=O (stereo not given)	n	n	64	n	n	58
COc1cccc2c1C(=O)c1c(O)c3c(c(O)c1C2=O)CC(O)(C(C)=O)CC3OC1CC(O)C(O)C(C)O1 (stereo not given)	77.3	n	n	n	n	n
O=C(Cc1ccccc1)Nc1ncnc2c1C(c1ccccc1)c1c(ccc3ccccc13)O2 (stereo not given)	n	n	51	n	n	53
CCOc1ccc(-c2n[nH]c(C)c2Oc2ccc(OC)cc2)c(O)c1	n	n	n	n	n	n
Cc1cccc2c1NC(=O)/C2=C\C(=O)c1cccs1	n	n	n	n	45	74
